Molecules are shown by their SMILES. Where “and” joins values, the source holds several entries; their conditions need not be identical. Equal entries are not always repeated. Records with an inconclusive call do not appear. A number with no mark means an inactive call. Calls of active or inactive are those of the source. The call rests on the fitted dose curve; in most records, active means well fitted inhibition curve with a large enough effect in the repeat runs; inconclusive means weak or mixed curves; inactive means no such curve, though single readings can be large or run the other way.
On the % scale 0 is the no-effect control and ±100 the full control effect; potency means the concentration at half of the fitted maximal effect.

For the test, the target named is Cytochrome P450 3A4 (Homo sapiens) (UniProt P08684). Kind of test: Cytochrome P450 Family 3 Subfamily A Member 4 (CYP3A4) small molecule antagonists: luciferase reporter qHTS assay (AID 1671201). Further: nearly all actives have a fitted effect of over 50% in size. The following applies: P450-Glo CYP3A4 enzyme, luciferin luminescence, 1 h; series mostly up to 115 µM; activity change, negative = inhibition: at the top concentration. From the text: National Center for Advancing Translational Sciences [NCATS]
Chain of Cytochrome P450 3A4 (Homo sapiens) (P08684 whole entry, looked up): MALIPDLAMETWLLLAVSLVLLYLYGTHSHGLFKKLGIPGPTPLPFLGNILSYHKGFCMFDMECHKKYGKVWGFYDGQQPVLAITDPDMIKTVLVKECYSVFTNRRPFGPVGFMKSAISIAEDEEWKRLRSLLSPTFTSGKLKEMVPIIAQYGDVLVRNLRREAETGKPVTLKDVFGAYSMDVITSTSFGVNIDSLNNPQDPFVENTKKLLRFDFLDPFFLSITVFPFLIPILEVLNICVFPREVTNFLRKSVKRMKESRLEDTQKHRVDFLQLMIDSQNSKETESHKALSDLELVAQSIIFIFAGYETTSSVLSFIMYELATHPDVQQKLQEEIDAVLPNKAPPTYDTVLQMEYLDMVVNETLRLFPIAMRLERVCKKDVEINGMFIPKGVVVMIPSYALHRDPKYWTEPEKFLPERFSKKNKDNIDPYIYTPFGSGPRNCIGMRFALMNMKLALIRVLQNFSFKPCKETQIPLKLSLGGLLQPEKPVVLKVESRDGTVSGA
U.S. Environmental Protection Agency [EPA]
National Institutes of Environmental Health Sciences [NIEHS]
National Toxicology Program [NTP]
U.S. Food and Drug Administration [FDA]
Cytochrome P450 (CYP) enzymes are membrane-bound hemeproteins that play a key role in metabolism of drugs and xenobiotics. Evaluation of the effect of chemicals on CYP isozymes is useful to minimize the adverse drug reactions and toxicities in drug development process. Tox21 chemicals were tested for their effect on CYP enzyme activities by using P450-Glo (TM) screening systems (Promega Corporation, Madison, WI). These systems provide a luminescent method containing proluciferin substrates and are converted to luciferin products by CYP isozymes. The luciferin products formed are detected with a luciferin detection reagent, and the amount of light produced is proportional to CYP activity. P450-Glo (TM) CYP3A4 screening system (Catalog. No. V9910) was used to detect the compounds that interfere in CYP3A4 activity. The positive control compound used for CYP3A4 assay is ketoconazole (Sigma-Aldrich, St. Louis, MO).
Tox21 Assay Protocol Summary:
Two ul of enzyme-substrate mix was dispensed into medium binding white/solid 1536-well plates (Greiner Bio-One North America Inc., Monroe, NC) using a BioRaptr Flying Reagent Dispenser (FRD, Beckman Coulter, Brea, CA). Compounds dissolved in DMSO and positive control (ketoconazole) were transferred to the assay plates at 23 nl using a Pintool station (Wako, San Diego, CA). The assay plates were incubated at room temperature for 10 min. Then 2 ul of NADPH regeneration solution was added to each well of the assay plates using an FRD and incubated at room temperature for 1 h. The reaction was stopped by adding 4 ul of detection reagent using an FRD and after 20 min incubation at room temperature the luminescence signal was measured using a ViewLux plate reader (Perkin Elmer, Shelton, CT). Data were expressed as relative luminescence units.
On the technique in general: Reporter assays use an easily measured gene product as a stand-in for the process of interest.
`Nc1ccc(Cl)cc1C(=O)c1ccccc1F`: the “activity change, negative = inhibition” value was 52% [at 52.9 µM].
`CN(C)CCc1c[nH]c2ccccc12`: the “activity change, negative = inhibition” value was 46.6%.
Same read-out and setting: in the case of `CNC(=O)Oc1cc(C)cc(C(C)C)c1` it was 39.3%.
For `CC1(C)[C@H](/C=C2\CCSC2=O)[C@@H]1C(=O)OCc1coc(Cc2ccccc2)c1`, the Potency was 3.99 µM (active).
With `Oc1cc(Cl)cc(Cl)c1`, the “activity change, negative = inhibition” value was -18.2%.
Turning to `S=C=Nc1ccccc1`, the Potency is 32.7 µM (active).
On to `BrCCCBr`, for which the “activity change, negative = inhibition” value was 2.37%.
For `O=S(=O)(O)F`, the “activity change, negative = inhibition” value was -3.43%.
On to `O=S1OCC2C(CO1)C1(Cl)C(Cl)=C(Cl)C2(Cl)C1(Cl)Cl` (stereo not given), for which the Potency was 283 nM (active) and 633 nM (active).
For `CCOP(=S)(NC(C)C)Oc1ccccc1C(=O)OC(C)C` (stereo not given), the Potency was 0.71 µM (active).
`CSC(C)(C)/C=N/O`: the “activity change, negative = inhibition” value was 4.57%.
With `S=C=NCCc1ccccc1`, the Potency was 20.1 µM (active).
On the same count and under the same terms, in the case of `N#CC(C#N)=NNc1cccc(Cl)c1` it was 11.2 µM (active).
For the molecule `CCCCC/C=C\C/C=C\C/C=C\C/C=C\CCCC(=O)NCC(=O)O`, the “activity change, negative = inhibition” value was 4.4% [at 52.9 µM].
On to `N#CCCl`, for which the Potency is 66 µM (active).
In the case of `C#CC1(O)CCCCC1`, the “activity change, negative = inhibition” value was 18.1%.
`CC(C)Br`: the “activity change, negative = inhibition” value was 126%.
Still for that read-out and setting: the same measure for `Nc1nc(N)nc(Cl)n1`: 5.64%; for `Brc1cccc(-c2ccccc2)c1`: 25.7%.
`CCCCON=O`: the “activity change, negative = inhibition” value is -22.6%.
Same read-out and setting: the same measure for `CCN1CCC2(CC1)COc1cc3c(cc12)N(C(=O)c1ccc(-c2ccc(-c4nnc(C)o4)cc2C)cc1)CC3`: 232%; for `O=[N+]([O-])C(Br)Br`: 53.6%; for `Fc1ccc(C(OCCN2CCN(CCCc3ccccc3)CC2)c2ccc(F)cc2)cc1`: -19.9% [at 52.9 µM].
`CNC(=O)/C=C(\C)OP(=O)(OC)OC`: the “activity change, negative = inhibition” value is 3.31%.
Regarding `CC(O)C(=O)[O][Hg][c]1ccccc1` (stereo not given), the Potency is 6.33 µM (active).
For the molecule `COc1nc(C)nc(NC(=O)NS(=O)(=O)c2ccccc2Cl)n1`, the “activity change, negative = inhibition” value was 6.77%.
Still for that read-out and setting: the same measure for `O=c1[nH]c2cc(Cl)ccc2n1C1CCNCC1`: 5.44% [at 52.9 µM]; for `[O-][Cl+3]([O-])([O-])O`: 0.112%.
Regarding `NC1CCC(CC2CCC(N)CC2)CC1` (stereo not given), the Potency is 11.1 µM (active).
As to `CN1CCc2cc3c(cc2C1O)OCO3` (stereo not given), the “activity change, negative = inhibition” value is -7.21%.
On to `CCOC(=O)CCN(SN(C)C(=O)Oc1cccc2c1OC(C)(C)C2)C(C)C`, for which the Potency is 10 µM (active).
For the molecule `CC(C)=CC1C(C(=O)OC(C#N)c2cccc(Oc3ccccc3)c2)C1(C)C` (stereo not given), the “activity change, negative = inhibition” value is -22.1%.
As for `CCOP(=O)(OCC)Oc1nc(Cl)c(Cl)cc1Cl`, the “activity change, negative = inhibition” value was 59.2%.
Same read-out and setting: in the case of `O=C(O)CCCCCCNC1c2ccccc2CCc2ccccc21` it was -3.22% [at 52.9 µM].
Take `CCC[CH2][Sn]([CH2]CCC)([O]C(C)=O)[O]C(C)=O`: the “activity change, negative = inhibition” value was 0.854%.
With `CN(C)c1ccc(N)cc1`, the Potency is 19.5 µM (active).
The same measure, in the same setting: in the case of `CCOP(=S)(OCC)SC(CCl)N1C(=O)c2ccccc2C1=O` (stereo not given) it was 1.59 µM (active).
On to `CN1[C@@H]2CC[C@H]1CC(O)C2` (stereo not given in full), for which the “activity change, negative = inhibition” value is 0.176%.
`CCN(CC)CCc1c[nH]c2ccccc12`: the “activity change, negative = inhibition” value is 19.4%.
For `[O]=[Cr][O][Cr]=[O]`, the “activity change, negative = inhibition” value was -2.96%.

The values are drawn from PubChem BioAssay (Tox21).
